# In the supplement of paper PMC11417369:
# ± gives the standard deviation of the averaged measurements. Over roughly 25,000 sequences, “ln(normalized median fluorescence intensity)” has its median near 8.6; the highest 2% begin near 10. The full list was thinned out, with the highest values kept by preference.
# Test system: PfAP2-EXP AP2 domain (GST-tagged)
# Assay: gcPBM binding intensity (ln(normalized median fluorescence intensity)); higher = stronger DNA binding
# Procedure, shortened: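 Each value is the highest Masliner-normalised natural-log median intensity across replicate spots of either orientation of a probe. The probes were primer-extended double-stranded 36-bp intergenic genomic sequences on an Agilent 4 × 180k array, alongside negative controls, exposed for 1 h to GST-tagged P. falciparum DNA-binding domains expressed in E. coli. Bound protein was picked up with Alexa488 anti-GST antibody and scanned at 488 nm.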
row,Sequence,gcPBM binding intensity (ln)
1,ATATTATGTCTACATAAACACACATATATATAAAAA [CACACA_site7976],8.62 ± 0.48
2,GAAGACAATTATATGTGTACATATATATACATATAT [XGTACX_site4630],8.44 ± 0.25
3,ATATATCTACATATATGTACATATATGTATATGTAT [XGTACX_site5432],8.41 ± 0.2
4,TATAAGAATAAAAAGGGTACATAAAATAATAATATA [XGTACX_site2355],8.82 ± 0.38
5,TTATTTTCCCTTTGTGCATGCAGTTTACTTTTTGTG [TGCATGCA_site993],10.4 ± 0.64
6,CACTTAACACAAGAGTGTACACATATATATATATAT [XGTACX_site686],10.1 ± 0.53
7,TTTGGGATAAAACAAAGTACTAACAAAATATATAAT [XGTACX_site8240],8.85 ± 0.47
8,TATTATTATTATTATTTTAAAAGAAATAAAAATATG [XGTACX_negctrl_site119],8.1 ± 0.39
9,AGAATAAATAAATATTGTACATATAAAATATATATA [XGTACX_site896],8.39 ± 0.35
10,ATATATATATATATATGTACATAATGCATATAATAT [XGTACX_site6142],10.2 ± 0.56
11,TAGAAAAAAATAGATGCATGCAATGAATGAATAATA [TGCATGCA_site14],10.3 ± 0.17
12,TTGTTTCTTAAATTATTTATTTTATATTAAAAAAAA [XGTACX_negctrl_site224],8.31 ± 0.46
13,TTACACATACATATGTGGGAAAATATTGCTACATAT [CACACA_negctrl_site463],8.57 ± 0.49
14,ATTAATTATGTATTTCAACAAAGAAGTGTTATATAT [GTGCAC_negctrl_site215],8.49 ± 0.35
15,ATATATTTATTATTAGGTACACATATATATATATAT [XGTACX_site5045],10.2 ± 0.54
16,TTTATTATCTTATTCACACACATATATATATATATA [CACACA_site2869],10.2 ± 0.41
17,TTTAATCATATGTTATATAATAAGCCCCCCCCCCAA [CACACA_negctrl_site486],11 ± 0.12
18,AAAACATTGTTTATGTGTACATAATTATATTTACAA [XGTACX_site6926],8.45 ± 0.39
19,AAAAAAAAAAAAATTGCATGTAAATGAAATAATAAA [TGCATGCA_site116],8.89 ± 0.2
20,CCATTCAAATTTCGCACACACATACAAAAAAAAAAA [CACACA_site3093],8.59 ± 0.42
21,TATACACATATATAAACACACAAAAAAAAAAAAAAA [CACACA_site7041],8.19 ± 0.63
22,CACCCACTAATAAACACACACATATATATATATATA [CACACA_site389],10.2 ± 0.35
23,AAAATTAATTATTACAAAAATGAAAAGACATATTTT [GTGCAC_negctrl_site735],8.23 ± 0.38
24,ATATTTTATTATTGTTGTACTTTTTTTTGATTGTTT [XGTACX_site4090],8.81 ± 0.42
25,TATATATATAACAGAATGCACTTTATATGTTCATAT [GTGCAC_site9880],8.94 ± 0.14

row,Sequence,gcPBM binding intensity (ln)
1,ATAATATCTTTATGTGTGCACATATATATATATATA,10.1 ± 0.38
2,GAACGCCATTCACATAAAGGGATACATAAATAAATA [XGTACX_negctrl_site330],8.4 ± 0.42
3,AAATGCGCCATGTGTACACATATATATATATATATA [CACACA_site4649],10.3 ± 0.33
4,GTTAGCTCGTTCGGAGCACACACATATATATATATA [CACACA_site8595],10.1 ± 0.45
5,GTAATCCACAAACACACACACATACACATATATATA [CACACA_site2728],8.78 ± 0.34
6,GATATTCATTATATATGTACATATATGTAATATATA [XGTACX_site2210],8.55 ± 0.24
7,AACACTTCTTATTTATGTACTTAATTCCCAACGGAA [XGTACX_site4818],8.87 ± 0.46
8,AATATGTCTATATTTTTTATATGGAAATATTATAAA [GTGCAC_negctrl_site700],7.92 ± 0.39
9,TCAATAAATATACATACATGCATACATACATACATA [TGCATGCA_site197],8.72 ± 0.47
10,TATATATATATGTGCACACATAATAAAAAAAAAAAT [CACACA_site3831],9.9 ± 0.11
11,TGCAATTGTAAAGGCGCACACATATATATATATATA [CACACA_site4894],10.1 ± 0.34
12,TGGGAAAAAATATATGCACACCCCCCAAAAAAAAAA [CACACA_site8696],11.1 ± 0.35
13,ATTATATATAAATATACACACATATATAAAATACAT [CACACA_site5298],8.39 ± 0.28
14,TATTATATTCTGCTTACACACATATATATATATATA [CACACA_site3060],10.3 ± 0.38
15,AAAAAACACTTAAGGTGTACCTTTTAATATAAGTAT [XGTACX_site2397],8.38 ± 0.3
16,TAAATAATAATAAAATGTACATTATATATGTATATG [XGTACX_site8672],8.44 ± 0.36
17,AAGATATGAGGGAATACACACATATTTATATTTATA [CACACA_site6846],8.26 ± 0.38
18,AAAAAAAACAGACACACACACACATATACATACATA [CACACA_site2665],8.41 ± 0.38
19,TAATAAAAAATATATACACACAAATAAATAAATAAA [CACACA_site4037],8.75 ± 0.62
20,ATATATATATATATATGTACTAAGAATTCTTTAAAA [XGTACX_site8476],10.3 ± 0.16
21,TTTTTTTTTTCTCCTGCATGCAGCATTTATATATTA [TGCATGCA_site390],10.3 ± 0.13
22,TTTTTTTTTTTGTTCACACATATACTTTTATTTTGG [CACACA_site4250],8.72 ± 0.47
23,AGATTTAAATATCATACACACTTTATCTATAATACA [CACACA_site6581],8.32 ± 0.4
24,TATATATATATAAGCACACAAACAAAAAAAATTATA [CACACA_site3897],9.74 ± 0.27
25,TTATTCTTTAACTAAAATTATATATATATATTATAC [CACACA_negctrl_site1597],8.38 ± 0.34

row,Sequence,gcPBM binding intensity (ln)
1,ATATATATATATATATGTACATACTATACAATAATT [XGTACX_site3546],10.4 ± 0.29
2,ATATATATATATGATACATGCATATATTTTTTCTTC [TGCATGCA_site216],9.99 ± 0.13
3,GGGTTAATATTTACTACACACACTTAAAATATGTAT [CACACA_site47],8.59 ± 0.47
4,TTAGCAACTATTACTACACACATTTGTATTTAATTT [CACACA_site4961],8.49 ± 0.35
5,AACAGACGAAGACACACACACATATATATATATATA [CACACA_site1020],10.2 ± 0.21
6,GGGGACGCGGGTGGGGGTACTCACACTATGCAAAAT [XGTACX_site7745],10.3 ± 0.4
7,CGTATGTGCGGACATGCATGCAATATACAAGAAAAA [TGCATGCA_site145],10.2 ± 0.28
8,TAGCCATTTTTATATTGTACTTATATAATCACATTT [XGTACX_site4407],8.72 ± 0.4
9,AAAAATAAAATATATACACACATATATATATATATA [CACACA_site2943],10.2 ± 0.64
10,TATATATATATATAATGTACATATATATAATATACA [XGTACX_site1552],10.1 ± 0.27
11,AAAAAAAAAAAAAAAAAAAAAAAAAAATATATATAT [CACACA_negctrl_site271],9.795 ± 0.049
12,CATACATACATACATACATGCATACATACATACATA [TGCATGCA_site218],9.3 ± 0.26
13,TTTTTTTATTAATGTAGTACAATATAATGTTATATT [XGTACX_site2295],8.54 ± 0.29
14,ATATATATATTAAATACACACATTTTTGATTAGGTT [CACACA_site3119],9.405 ± 0.078
15,TATATTAATAATAAGTGTACATATATATATATTTTT [XGTACX_site288],8.36 ± 0.3
16,ATATATATATATGTATGTACGTATGTATGTATGAAT [XGTACX_site4857],9.91 ± 0.29
17,CATACACCCATACATACACACATACATATATATATA [CACACA_site8591],9.895 ± 0.064
18,TTAGATATAATATATACACACCAACGAACGAAGAAA [CACACA_site4763],9.12 ± 0.54
19,CAAGAAAATTGACACACACACATATTTATATTTATA [CACACA_site7766],8.36 ± 0.48
20,AAAAAAATTAAACACACACACACATATATATATATA [CACACA_site4718],10.1 ± 0.25
21,GAAGATTTATCTTGCACACGCAAAAAAAAAAAAAAA [CACACA_site154],8.4 ± 0.27
22,ACAGCTCTAGGACATGCATGTTATATAGAAAAAGAG [TGCATGCA_site703],9.59 ± 0.32
23,GTGAGTGAAATATGCAAACACACACCCGAAAAATGT [CACACA_site3197],8.7 ± 0.57
24,CATACACCCAGACACACACACATATATATATATATA [CACACA_site634],10.1 ± 0.44
25,TAGATACATACACGCACACACATATATATATATATA [CACACA_site12],10.2 ± 0.29

row,Sequence,gcPBM binding intensity (ln)
1,ATATATTTTATTCCTATATATATATATATATATATA [GTGCAC_negctrl_site556],10.2 ± 0.49
2,TAAATATGAGGGAACACACACATGATATATAAATTC [CACACA_site2400],8.81 ± 0.43
3,AAAGGATACAGACACACACACACATATATATATATA [CACACA_site906],10.1 ± 0.4
4,AAGTACATACATAAAACACACACATATATATATATA [CACACA_site8541],10.2 ± 0.17
5,AAAAAAAAAAAAAAAGTGCACTGAAAATATATTGAA [GTGCAC_site9395],9.04 ± 0.2
6,AGGGGAAATAAAATATAAATTATCATATATATATAT [XGTACX_negctrl_site366],9.94 ± 0.21
7,AATATATAAATATTGTGTACTTATTTTTTTATATGT [XGTACX_site4377],8.49 ± 0.18
8,ATATATATATTTACATGTACACATCTATATATAAAC [XGTACX_site5581],9.445 ± 0.049
9,TTTGTAACTTCTTTCACACATATATATATATATATA [CACACA_site5603],10.3 ± 0.47
10,TCATACGAAATATAAACACACATACAATAAATAAAT [CACACA_site5156],8.78 ± 0.44
11,TGTATGTATAATTGAGTGCACAGAAAAAAAAAAGAA,9.6 ± 0.17
12,ATTTTTTTTATTTTTTCAATATATATATATATATAT [CACACA_negctrl_site1444],10.2 ± 0.19
13,ACAAAAAAAAAGGAAACACACAAAAAAAAAAAATAA [CACACA_site3523],8.44 ± 0.59
14,TTGTTTAACTTGTTAAATATAATGTATCTGTGGATA [GTGCAC_negctrl_site108],8.12 ± 0.4
15,TAAAATTTACAACACTGTACTTGAATTTATCTTTAA [XGTACX_site241],8.25 ± 0.37
16,ACATACATATATATACGTACATATATATTTATATAT [XGTACX_site5799],8.75 ± 0.34
17,ATATAAATATAAATATATATGTATAAATATAAATAT [CACACA_negctrl_site247],8.25 ± 0.47
18,TATAATTATATTTGGAGTACAAATTTTTTTTTTTTT [XGTACX_site7494],8.3 ± 0.32
19,GAATTAATTTTAAAACGTACATGGGTGTATTTACAC [XGTACX_site5939],8.86 ± 0.3
20,TTTTTTTTTTGATGTTGTACATATATATTATATATA [XGTACX_site6377],8.55 ± 0.41
21,ATATATATATATATGTGTACATATAAGATAGAAGAA [XGTACX_site3198],10.2 ± 0.35
22,AACAATTAGAATAACGCATGCATTTATAATATAGAA [TGCATGCA_site595],9.52 ± 0.071
